Several values for one entry are separate records, joined by “and”; a condition that tells them apart may be missing. Equal entries are not always repeated. Inconclusive results are not listed. Activity calls are given as the source filed them. Unless noted, calls follow the shape of the dose curve; as a rule, active = well fitted curve in the direction sought with a large enough effect; inconclusive = small, poorly fitted or top-dose-only effect, or another doubt; inactive = no such curve, though single readings can be large; an effect the other way counts as inactive or inconclusive.
Tests used:
[1] = Cell Viability - N2a (AID 540); settings: N2a mouse neuroblastoma cell viability; activity change, negative = cytotoxicity: at 92.2 µM (top of the series);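 also: cells exposed to compound for 40 h at 37 °C; plate controls were DMSO alone for no effect and tamoxifen control for full effect; nearly all actives have a fitted effect of over 45% in size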
Method in brief: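 In this qHTS cytotoxicity screen, ATP-dependent luciferase luminescence reports viable N2a cells after a 40 hr compound exposure in complete culture medium. Potencies are AC50 values from standard Hill equation fits.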

[2] = Cell Viability - Renal Proximal Tubule (AID 545); settings: renal proximal tubule cells viability, primary cells of rat origin; at 91.7 µM (top of the series);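 also: cells exposed to compound for 40 hours; nearly all actives have a fitted effect of over 40% in size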
Method in brief: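 Rat kidney proximal tubule cells, freshly isolated; 1000 cells/well, 5 hr settle, compound 40 hr 37 °C. CellTiter-Glo 20 min RT, luminescence read. AC50 by standard Hill fit.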

[3] = Cellular Toxicity (caspase-3) Jurkat (AID 655); settings: Jurkat caspase-3 activation, luminescence, DMSO = 0%, tamoxifen = 100%; at 92.2 µM (top of the series);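 also: cells exposed to compound for 16 h at 37 °C before reading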
Method in brief: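 Luminescent caspase-3/7 readout (aminoluciferin substrate cleavage) in human T-cell leukemia Jurkat cells after 16 hr compound exposure. Concentration-response normalized to DMSO and 100 uM tamoxifen; AC50 by standard Hill equation.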

[4] = MultiTox-Fluor Cytotoxicity Assay - LYMP1-002 - Live Cells (AID 955); settings: LYMP1-002 lymphoblastoid live-cell protease fluorescence viability; series mostly up to 46.1 µM; also: % is scaled to controls: 0 for no effect and ±100 for the full control effect
Method in brief: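 In this qHTS viability format, lymphoblastoid cells (LYMP1-002, human) received compound for 16 hr at 37 C. Fluorogenic GF-AFC cleavage by viable cells was detected at 405/510 nm after 1 h at room temperature.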

[5] = MultiTox-Fluor Cytotoxicity Assay - LYMP1-003 - Dead Cells (AID 961); settings: LYMP1-003 lymphoblastoid cells, dead-cell protease fluorescence; series mostly up to 92.2 µM;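 also: 0% = DMSO and 100% = tetraoctylammonium bromide; nearly all actives have a fitted effect of over 70% in size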
Method in brief: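 LYMP1-003 human lymphoblastoid cells (2500/well) exposed to compound 16 h at 37 C in complete medium; dead-cell protease read with bis-AAF-R110 fluorescence (Ex/Em 485/520) after 60 min at room temperature. Normalized to DMSO and 15 uM tetraoctylammonium bromide; AC50 from Hill fit.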

[6] = Cell Viability - LYMP1-003 - Assay at 24 hr (AID 963); settings: LYMP1-003 lymphoblastoid cell viability; series mostly up to 92.2 µM;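 also: plate controls were DMSO only for no effect and tetraoctylammonium bromide positive control for full effect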
Method in brief: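 The lymphoblastoid line was treated with titrated compounds for 24 hours, and viable cell number estimated from luciferase-based ATP luminescence.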

[7] = Cell Viability - LYMP2-003 (AID 965); settings: LYMP2-003 lymphoblastoid cell viability; series mostly up to 92.2 µM;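 also: cells exposed to compounds for 24 h before reading; 0% = DMSO only and full effect = 92 µM tetraoctylammonium bromide; nearly all actives have a fitted effect of over 50% in size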
Method in brief: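 CellTiter-Glo luminescence (cellular ATP) after 24 h compound exposure at 37 C in complete medium; 2500 cells/well, 5 h settling beforehand. Concentration-response fitted to standard Hill equation for AC50. Tetraoctylammonium bromide served as positive control.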

[8] = Cell Viability - LYMP2-009 (AID 968); settings: LYMP2-009 lymphoblastoid cell viability; series mostly up to 92.2 µM;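 also: 0% = DMSO alone and the full-kill end = tetraoctylammonium bromide at 92 µM; nearly all actives have a fitted effect of over 55% in size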
[9] = Cell Viability - LYMP2-015 (AID 971); settings: LYMP2-015 lymphoblastoid cell viability; series mostly up to 92.2 µM;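 also: 0% = DMSO only and full effect = 92 µM tetraoctylammonium bromide; nearly all actives have a fitted effect of over 55% in size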
Method in brief: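 AC50 values reflect Hill-model fits of ATP-based luminescence (CellTiter-Glo) from a human lymphoblastoid line, 2500 cells/well, treated 24 hr at 37 C.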

[10] = Cell Viability - LYMP2-019 (AID 973); settings: LYMP2-019 lymphoblastoid cell line viability; series mostly up to 92.2 µM;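 also: 0% = DMSO alone and full effect = 92 µM tetraoctylammonium bromide; nearly all actives have a fitted effect of over 55% in size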
Method in brief: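 AC50 values come from Hill-equation modelling of qHTS concentration-response curves, where viability is measured as luciferase-based ATP luminescence in the lymphoblastoid line after 24 hr compound exposure in complete culture medium.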

[11] = Cell Viability - LYMP2-021 (AID 974); settings: LYMP2-021 lymphoblastoid cells viability; series mostly up to 92.2 µM;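 also: compound exposure lasts 24 hours at 37 °C; % is scaled to controls: 0 for no effect and ±100 for the full control effect; nearly all actives have a fitted effect of over 55% in size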
Method in brief: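 In qHTS format, compounds are tested against 2500 lymphoblastoid cells per well for 24 h; viable cell number is inferred from ATP-driven luciferase light, and Hill-equation fitting yields AC50 values.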

[12] = Cell Viability - LYMP2-025 (AID 976); settings: LYMP2-025 lymphoblastoid cell viability; series mostly up to 92.2 µM;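 also: plate controls were DMSO only for no effect and tetraoctylammonium bromide control for full effect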
Method in brief: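 Luminescent ATP readout after 24 hr treatment of a human lymphoblastoid line (LYMP2-025, 2500 cells/well, 37 C). Reagent developed 30 min at room temperature; AC50 fitted with the Hill equation.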

[13] = Cell Viability - LYMP2-002 (AID 977); settings: LYMP2-002 lymphoblastoid cell viability, qHTS; series mostly up to 92.2 µM;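 also: plate controls were DMSO only for no effect and 92 µM tetraoctylammonium bromide for full effect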
Method in brief: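 Human lymphoblastoid cells, 2500/well, complete medium; 5 h 37 C settle; compound 24 h 37 C; CellTiter-Glo, 30 min RT; luminescence. Decrease in ATP = cytotoxicity; AC50 via Hill equation.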

[14] = Cell Viability - LYMP2-006 (AID 978); settings: LYMP2-006 lymphoblastoid cell viability, qHTS; series mostly up to 92.2 µM; also: % is scaled to controls: 0 for no effect and ±100 for the full control effect; nearly all actives have a fitted effect of over 60% in size
Method in brief: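 qHTS, 1536-well; 2500 cells/well, 5 hr 37 C; cpd 24 hr 37 C; CellTiter-Glo 30 min RT; luminescence. Tetraoctylammonium bromide pos. ctrl. AC50 via Hill eqn.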

[15] = Cell Viability - LYMP2-008 (AID 980); settings: LYMP2-008 lymphoblastoid cell viability, qHTS; series mostly up to 92.2 µM; also: % is scaled to controls: 0 for no effect and ±100 for the full control effect; nearly all actives have a fitted effect of over 60% in size
Method in brief: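 Measured: ATP-dependent luminescence, proportional to viable cell number, in human lymphoblastoid cells treated 24 hr with compound in complete culture medium. Values are AC50s from Hill-equation modelling of qHTS titrations.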

[16] = Cell Viability - LYMP2-016 (AID 984); settings: LYMP2-016 lymphoblastoid cell viability, qHTS; series mostly up to 92.2 µM
Method in brief: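 qHTS, 1536-well: 2500 LYMP2-016 cells/well, 5 hr 37 C, compound added, 24 hr 37 C, CellTiter-Glo 30 min RT, luminescence. Tetraoctylammonium bromide positive control. AC50 via Hill fit.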

[17] = Cell Viability - LYMP1-002 - Assay at 40 hr (AID 994); settings: LYMP1-002 lymphoblastoid cell viability; series mostly up to 92.2 µM;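 also: 0% = DMSO only and full inhibition = 92 µM tetraoctylammonium bromide; nearly all actives have a fitted effect of over 60% in size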
Method in brief: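 Concentration-dependent ATP loss after 40 hr treatment at 37 C defined toxicity; AC50 values were obtained by fitting the standard Hill equation.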

[18] = biological target: Thyroid hormone receptor beta (Homo sapiens) (UniProt P10828); test: qHTS assay for small molecule agonists of thyroid hormone receptor beta signaling (AID 588545; calls by dose curve); settings: TR-UAS-bla GripTite HEK 293, beta-lactamase ratio, agonist mode, 18 h, percent of T3 response, DMSO as zero; series mostly up to 76.7 µM
Method in brief: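 In this cell-based screen, titrated compounds act on HEK 293 cells held in medium with 2% charcoal/dextran FBS, NEAA and pyruvate for 18 hrs at 37 C. Responses are expressed relative to T3 (10 nM) as 100% and basal DMSO as 0%.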

[19] = biological target: Voltage-gated inwardly rectifying potassium channel KCNH2 (Homo sapiens) (UniProt Q12809); test: qHTS Assay for Small Molecule Inhibitors of the Human hERG Channel Activity (AID 588834); settings: U2OS BacMam hERG, FluxOR thallium flux fluorescence; series mostly up to 92.2 µM;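 also: top concentration of the series differs between compounds; % is scaled to controls: 0 for no effect and ±100 for the full control effect; lower thallium flux fluorescence means stronger hERG block; nearly all actives have a fitted effect of over 50% in size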
Method in brief: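 Thallium-flux (FluxOR) read-out on FDSS: fluorescence read 10 s before and 2 min after stimulation buffer. hERG-BacMam-transduced U2OS cells, compound exposure about 10 min. AC50 by standard Hill equation.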

[20] = qHTS assay for small molecule agonists of the antioxidant response element (ARE) signaling pathway measured by Nrf2-dependant transcriptional activity (AID 720636; active = well fitted curve in the direction sought with a large enough effect in the repeat runs; an effect the other way counts as inactive or inconclusive; also: % of control where 0% means no effect); settings: ARE-luc HepG2, Nrf2 luciferase reporter, 16 h; series mostly up to 92.4 µM
Method in brief: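 ARE-luc HepG2 cells carrying an Nrf2-responsive luciferase reporter, in medium with 1% dialyzed FBS, exposed to compound for 16 hr at 37 C, 5% CO2. Luminescence read 30 min after ONE-Glo addition.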

Voltage-gated inwardly rectifying potassium channel KCNH2 (Homo sapiens), sequence (Q12809 whole entry, looked up): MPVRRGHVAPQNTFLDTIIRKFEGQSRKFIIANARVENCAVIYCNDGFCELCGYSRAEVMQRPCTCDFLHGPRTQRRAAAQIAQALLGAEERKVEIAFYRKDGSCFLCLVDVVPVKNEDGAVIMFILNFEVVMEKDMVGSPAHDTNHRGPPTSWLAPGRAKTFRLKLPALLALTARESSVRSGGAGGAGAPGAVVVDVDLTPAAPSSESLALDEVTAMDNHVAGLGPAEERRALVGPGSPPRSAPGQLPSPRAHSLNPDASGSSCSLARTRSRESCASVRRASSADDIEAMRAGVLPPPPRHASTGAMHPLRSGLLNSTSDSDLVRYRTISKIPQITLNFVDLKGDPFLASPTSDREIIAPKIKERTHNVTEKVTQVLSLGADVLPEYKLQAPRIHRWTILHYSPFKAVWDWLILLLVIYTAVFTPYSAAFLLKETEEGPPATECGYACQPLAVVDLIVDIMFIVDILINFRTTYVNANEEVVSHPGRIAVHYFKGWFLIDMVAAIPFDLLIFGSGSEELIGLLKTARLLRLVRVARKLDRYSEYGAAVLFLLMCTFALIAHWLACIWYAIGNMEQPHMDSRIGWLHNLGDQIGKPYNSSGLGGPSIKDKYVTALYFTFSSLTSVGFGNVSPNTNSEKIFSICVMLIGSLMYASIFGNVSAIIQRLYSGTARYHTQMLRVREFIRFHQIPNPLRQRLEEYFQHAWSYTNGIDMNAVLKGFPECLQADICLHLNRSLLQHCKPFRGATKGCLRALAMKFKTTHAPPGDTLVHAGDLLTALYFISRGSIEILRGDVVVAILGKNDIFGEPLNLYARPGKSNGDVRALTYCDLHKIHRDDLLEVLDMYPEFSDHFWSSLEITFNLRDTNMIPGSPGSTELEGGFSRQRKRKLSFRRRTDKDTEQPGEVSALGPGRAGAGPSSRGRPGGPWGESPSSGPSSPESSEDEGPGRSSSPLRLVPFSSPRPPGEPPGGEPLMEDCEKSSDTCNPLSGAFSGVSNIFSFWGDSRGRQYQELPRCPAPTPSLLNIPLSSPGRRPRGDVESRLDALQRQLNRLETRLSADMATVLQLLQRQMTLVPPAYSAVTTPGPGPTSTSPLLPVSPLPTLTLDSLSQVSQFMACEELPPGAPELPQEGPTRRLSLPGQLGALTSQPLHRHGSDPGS
Thyroid hormone receptor beta (Homo sapiens), sequence (P10828 whole entry, looked up): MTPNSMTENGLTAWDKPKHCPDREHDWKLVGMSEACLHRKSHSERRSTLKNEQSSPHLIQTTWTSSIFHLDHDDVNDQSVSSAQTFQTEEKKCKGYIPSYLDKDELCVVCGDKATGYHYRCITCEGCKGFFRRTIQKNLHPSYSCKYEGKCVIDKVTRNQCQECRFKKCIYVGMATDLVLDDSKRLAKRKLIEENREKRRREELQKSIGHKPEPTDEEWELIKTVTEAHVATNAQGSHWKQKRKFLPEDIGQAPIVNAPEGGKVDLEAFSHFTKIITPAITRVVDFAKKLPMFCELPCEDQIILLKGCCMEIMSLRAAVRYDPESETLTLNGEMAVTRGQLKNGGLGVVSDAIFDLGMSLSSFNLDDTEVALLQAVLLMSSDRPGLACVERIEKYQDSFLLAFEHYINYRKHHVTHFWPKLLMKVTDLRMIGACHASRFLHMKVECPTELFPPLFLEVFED

Clc1cc(Cl)c(Cl)c(Cl)c1Cl
inactive: activity change, negative = cytotoxicity [1] -10.3% | activity change, negative = cytotoxicity [2] -5.98% | caspase-3 activation [3] 1.31% | Potency [4] | Potency [5] | Potency [6] | Potency [7] | Potency [8] | Potency [9] | Potency [10] | Potency [11] | Potency [12] | Potency [13] | Potency [14] | Potency [15] | Potency [16] | Potency [17] | outcome [18] | Potency [19] | Potency [20]

CCCCOCCO
inactive: activity change, negative = cytotoxicity [1] 6.13% and -1.59% | activity change, negative = cytotoxicity [2] 5.22% and -6.35% | caspase-3 activation [3] 0.121% and 0.365% | Potency [4] | Potency [5] | Potency [6] | Potency [7] | Potency [8] | Potency [9] | Potency [10] | Potency [11] | Potency [12] | Potency [13] | Potency [14] | Potency [15] | Potency [16] | Potency [17] | outcome [18] | Potency [19] | Potency [20]

O=NO
inactive: activity change, negative = cytotoxicity [1] -19.4% and -4.96% | activity change, negative = cytotoxicity [2] -3.27% and -5.21% | caspase-3 activation [3] -1.69% and 0.278% | Potency [4] | Potency [5] | Potency [6] | Potency [7] | Potency [8] | Potency [9] | Potency [10] | Potency [11] | Potency [12] | Potency [13] | Potency [14] | Potency [15] | Potency [16] | Potency [17] | outcome [18] | Potency [19] | Potency [20]

CN(C)C=O
inactive: activity change, negative = cytotoxicity [1] -9.63% and 3.24% | activity change, negative = cytotoxicity [2] -1.87% and 6.39% | caspase-3 activation [3] 2.75% and 2.81% | Potency [4] | Potency [5] | Potency [6] | Potency [7] | Potency [8] | Potency [9] | Potency [10] | Potency [11] | Potency [12] | Potency [13] | Potency [14] | Potency [15] | Potency [16] | Potency [17] | outcome [18] | Potency [19] | Potency [20]

Cc1ccccc1C
inactive: activity change, negative = cytotoxicity [1] -22.6% and -8.22% | activity change, negative = cytotoxicity [2] -2.71% and -0.376% | caspase-3 activation [3] 3.87% and 7.19% | Potency [4] | Potency [5] | Potency [6] | Potency [7] | Potency [8] | Potency [9] | Potency [10] | Potency [11] | Potency [12] | Potency [13] | Potency [14] | Potency [15] | Potency [16] | Potency [17] | outcome [18] | Potency [19] | Potency [20]

Cc1cccc([N+](=O)[O-])c1C
inactive: activity change, negative = cytotoxicity [1] -2.02% | activity change, negative = cytotoxicity [2] 0.624% | caspase-3 activation [3] 0.0783% | Potency [4] | Potency [5] | Potency [6] | Potency [7] | Potency [8] | Potency [9] | Potency [10] | Potency [11] | Potency [12] | Potency [13] | Potency [14] | Potency [15] | Potency [16] | Potency [17] | outcome [18] | Potency [19] | Potency [20]

c1ccc2c(c1)[nH]c1ccccc12
inactive: activity change, negative = cytotoxicity [1] -16.4% | activity change, negative = cytotoxicity [2] -10.3% | caspase-3 activation [3] 0.344% | Potency [4] | Potency [5] | Potency [6] | Potency [7] | Potency [8] | Potency [9] | Potency [10] | Potency [11] | Potency [12] | Potency [13] | Potency [14] | Potency [15] | Potency [16] | Potency [17] | outcome [18] | Potency [19]

Source: PubChem BioAssay (NCATS)
